Shown is part of a subset that was picked to be rich in the strongest signals.
What was measured:
Assay in all cases: glycan array binding signal (z-score within array); higher = stronger binding
Settings in all cases: glycan notation: IUPAC condensed, linker removed; mutation: D22R
[1] = target: Fuc(a1-2)Gal(b1-3)GlcNAc(b1-3)GalNAc
In short: (§1)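 Arrays were curated from the Consortium for Functional Glycomics database, 3228 in total, and kept only where the protein sequence was available. Binding is expressed as a within-array Z-score. This score was averaged across arrays of the same protein sequence at different concentrations or buffers and across linkers, and negative values can be read as non-binding.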

[2] = target: Fuc(a1-2)Gal(b1-3)[Fuc(a1-4)]GlcNAc(b1-2)Man(a1-3)[Fuc(a1-2)Gal(b1-3)[Fuc(a1-4)]GlcNAc(b1-2)Man(a1-6)]Man(b1-4)GlcNAc(b1-4)[Fuc(a1-6)]GlcNAc(b1-4)[Fuc(a1-6)]GlcNAc
In short: as §1

[3] = target: Fuc(a1-2)Gal(b1-4)GlcNAc
In short: as §1

[4] = target: Fuc(a1-2)Gal(b1-4)GlcNAc(b1-2)Man
In short: as §1

[5] = target: Fuc(a1-2)[Gal(a1-3)]Gal(b1-4)GlcNAc(b1-3)GalNAc
In short: as §1

[6] = target: Fuc(a1-2)[GalNAc(a1-3)]Gal(b1-3)GalNAc(b1-3)Gal(a1-4)Gal(b1-4)Glc
In short: as §1

[7] = target: Fuc(a1-2)[GalNAc(a1-3)]Gal(b1-4)Glc
In short: as §1

[8] = target: Fuc(a1-2)[GalNAc(a1-3)]Gal(b1-4)GlcNAc(b1-3)Gal(b1-4)GlcNAc
In short: as §1

[9] = target: Fuc(a1-3)[Gal(b1-4)]GlcNAc6S
In short: as §1

[10] = target: Gal(a1-2)Gal
In short: as §1

[11] = target: Gal(b1-3)Gal
In short: as §1

[12] = target: Gal(b1-3)GalNAc(b1-3)Gal
In short: as §1

[13] = target: Gal(b1-3)GlcNAc(b1-3)Gal(b1-4)GlcNAc(b1-2)[Gal(b1-3)GlcNAc(b1-3)Gal(b1-4)GlcNAc(b1-6)]Man(a1-6)[Gal(b1-3)GlcNAc(b1-3)Gal(b1-4)GlcNAc(b1-2)Man(a1-3)]Man(b1-4)GlcNAc(b1-4)[Fuc(a1-6)]GlcNAc
In short: as §1

[14] = target: Gal(b1-3)GlcNAc(b1-3)Gal(b1-4)GlcNAc(b1-3)Gal(b1-4)GlcNAc(b1-2)[Gal(b1-3)GlcNAc(b1-3)Gal(b1-4)GlcNAc(b1-3)Gal(b1-4)GlcNAc(b1-6)]Man(a1-6)[Gal(b1-3)GlcNAc(b1-3)Gal(b1-4)GlcNAc(b1-3)Gal(b1-4)GlcNAc(b1-2)Man(a1-3)]Man(b1-4)GlcNAc(b1-4)[Fuc(a1-6)]GlcNAc
In short: as §1

[15] = target: Gal(b1-4)GlcNAc(a1-6)Gal(b1-4)GlcNAc
In short: as §1

[16] = target: Gal(b1-4)GlcNAc(b1-2)Man(a1-3)[GlcNAc(b1-2)Man(a1-6)]Man(b1-4)GlcNAc(b1-4)GlcNAc
In short: as §1

[17] = target: Gal(b1-4)GlcNAc(b1-2)Man(a1-6)[GlcNAc(b1-2)Man(a1-3)]Man(b1-4)GlcNAc(b1-4)GlcNAc
In short: as §1

[18] = target: Gal(b1-4)GlcNAc(b1-3)Gal(b1-3)GalNAc
In short: as §1

[19] = target: Gal(b1-4)GlcNAc(b1-3)Gal(b1-4)GlcNAc(b1-2)Man(a1-3)[Gal(b1-4)GlcNAc(b1-3)Gal(b1-4)GlcNAc(b1-2)Man(a1-6)]Man(b1-4)GlcNAc(b1-4)GlcNAc
In short: as §1

[20] = target: Gal(b1-4)GlcNAc(b1-3)Gal(b1-4)GlcNAc(b1-2)[Gal(b1-4)GlcNAc(b1-3)Gal(b1-4)GlcNAc(b1-6)]Man(a1-6)[Gal(b1-4)GlcNAc(b1-3)Gal(b1-4)GlcNAc(b1-2)Man(a1-3)]Man(b1-4)GlcNAc(b1-4)[Fuc(a1-6)]GlcNAc
In short: as §1

[21] = target: Gal(b1-4)GlcNAc(b1-3)Gal(b1-4)GlcNAc(b1-3)Gal(b1-4)GlcNAc(b1-2)Man(a1-3)[Gal(b1-4)GlcNAc(b1-3)Gal(b1-4)GlcNAc(b1-3)Gal(b1-4)GlcNAc(b1-2)Man(a1-6)]Man(b1-4)GlcNAc(b1-4)GlcNAc
In short: as §1

[22] = target: Gal(b1-4)GlcNAc(b1-3)Gal(b1-4)GlcNAc(b1-3)Gal(b1-4)GlcNAc(b1-2)[Gal(b1-4)GlcNAc(b1-3)Gal(b1-4)GlcNAc(b1-3)Gal(b1-4)GlcNAc(b1-6)]Man(a1-6)[Gal(b1-4)GlcNAc(b1-3)Gal(b1-4)GlcNAc(b1-3)Gal(b1-4)GlcNAc(b1-2)Man(a1-3)]Man(b1-4)GlcNAc(b1-4)[Fuc(a1-6)]GlcNAc
In short: as §1

[23] = target: Gal(b1-4)GlcNAc(b1-3)Gal(b1-4)GlcNAc(b1-3)[Gal(b1-4)GlcNAc(b1-3)Gal(b1-4)GlcNAc(b1-6)]GalNAc
In short: as §1

[24] = target: Gal(b1-4)GlcNAc(b1-3)Gal(b1-4)GlcNAc(b1-6)[Gal(b1-3)]GalNAc
In short: as §1

[25] = target: Gal(b1-4)GlcNAc(b1-6)Gal(b1-4)GlcNAc
In short: as §1

[26] = target: Gal3S(b1-4)[Fuc(a1-3)]GlcNAc
In short: as §1

[27] = target: GalNAc4S6S(b1-4)GlcNAc
In short: as §1

[28] = target: GlcA(b1-6)Gal
In short: as §1

[29] = target: GlcNAc(a1-4)Gal(b1-4)GlcNAc(b1-3)Gal(b1-4)GlcNAc(b1-3)Gal(b1-4)GlcNAc
In short: as §1

[30] = target: GlcNAc(b1-3)Fuc
In short: as §1

[31] = target: GlcNAc(b1-3)Gal
In short: as §1

[32] = target: GlcNAc(b1-3)Gal(b1-4)GlcNAc(b1-2)[GlcNAc(b1-3)Gal(b1-4)GlcNAc(b1-6)]Man(a1-6)[GlcNAc(b1-3)Gal(b1-4)GlcNAc(b1-2)Man(a1-3)]Man(b1-4)GlcNAc(b1-4)GlcNAc
In short: as §1

[33] = target: GlcNAc(b1-3)Gal(b1-4)GlcNAc(b1-3)Gal(b1-4)GlcNAc(b1-3)Gal(b1-4)GlcNAc(b1-3)Gal(b1-4)GlcNAc(b1-2)[GlcNAc(b1-3)Gal(b1-4)GlcNAc(b1-3)Gal(b1-4)GlcNAc(b1-3)Gal(b1-4)GlcNAc(b1-3)Gal(b1-4)GlcNAc(b1-6)]Man(a1-6)[GlcNAc(b1-3)Gal(b1-4)GlcNAc(b1-3)Gal(b1-4)GlcNAc(b1-3)Gal(b1-4)GlcNAc(b1-3)Gal(b1-4)GlcNAc(b1-2)Man(a1-3)]Man(b1-4)GlcNAc(b1-4)[Fuc(a1-6)]GlcNAc
In short: as §1

[34] = target: GlcNAc(b1-3)Gal(b1-4)GlcNAc(b1-6)[GlcNAc(b1-3)]Gal(b1-4)GlcNAc
In short: as §1

[35] = target: GlcNAc(b1-3)GalNAc
In short: as §1

[36] = target: GlcNAc(b1-4)[GlcNAc(b1-6)]GalNAc
In short: as §1

[37] = target: GlcNAc(b1-6)Gal(b1-4)GlcNAc
In short: as §1

[38] = target: Neu5Ac(a2-3)Gal(b1-3)GlcNAc(b1-2)Man(a1-3)[GlcNAc(b1-4)][Neu5Ac(a2-3)Gal(b1-3)GlcNAc(b1-2)Man(a1-6)]Man(b1-4)GlcNAc(b1-4)GlcNAc
In short: as §1

[39] = target: Neu5Ac(a2-3)Gal(b1-3)[Neu5Ac(a2-6)]GlcNAc(b1-3)[Fuc(a1-3)[Gal(b1-4)]GlcNAc(b1-6)]Gal(b1-4)Glc
In short: as §1

[40] = target: Neu5Ac(a2-3)Gal(b1-3)]Neu5Ac(a2-3)Gal(b1-4)]GlcNAc
In short: as §1

[41] = target: Neu5Ac(a2-3)Gal(b1-4)GlcNAc(b1-2)[Neu5Ac(a2-3)Gal(b1-4)GlcNAc(b1-4)]Man(a1-3)[GlcNAc(b1-4)][Neu5Ac(a2-3)Gal(b1-4)GlcNAc(b1-4)Man(a1-6)]Man(b1-4)GlcNAc(b1-4)GlcNAc
In short: as §1

[42] = target: Neu5Ac(a2-3)Gal(b1-4)GlcNAc(b1-3)Gal(b1-4)[Fuc(a1-3)]GlcNAc
In short: as §1

[43] = target: Neu5Ac(a2-3)Gal(b1-4)[Fuc(a1-3)]GlcNAc(b1-3)Gal(b1-4)[Fuc(a1-3)]GlcNAc(b1-3)Gal(b1-4)[Fuc(a1-3)]GlcNAc
In short: as §1

[44] = target: Neu5Ac(a2-6)Gal(b1-4)GlcNAc(b1-2)Man
In short: as §1

[45] = target: Neu5Ac(a2-6)Gal(b1-4)GlcNAc(b1-3)Gal(b1-3)GlcNAc
In short: as §1

[46] = target: Neu5Ac(a2-6)Gal(b1-4)GlcNAc(b1-3)Gal(b1-4)GlcNAc(b1-3)Gal(b1-4)GlcNAc(b1-2)Man(a1-3)[Neu5Ac(a2-6)Gal(b1-4)GlcNAc(b1-3)Gal(b1-4)GlcNAc(b1-3)Gal(b1-4)GlcNAc(b1-2)Man(a1-6)]GalNAc
In short: as §1

[47] = target: Neu5Ac(a2-6)Gal(b1-4)GlcNAc(b1-3)Gal(b1-4)GlcNAc(b1-3)[Neu5Ac(a2-6)Gal(b1-4)GlcNAc(b1-3)Gal(b1-4)GlcNAc(b1-6)]GalNAc
In short: as §1

[48] = target: Neu5Ac(a2-6)Gal(b1-4)GlcNAc(b1-3)GalNAc
In short: as §1

[49] = target: Neu5Ac(a2-6)Gal(b1-4)GlcNAc(b1-6)[Gal(b1-3)]GalNAc
In short: as §1

[50] = target: Neu5Ac(a2-6)GalNAc
In short: as §1

[51] = target: Neu5Ac(a2-8)Neu5Ac(a2-8)Neu5Ac(a2-3)[GalNAc(b1-4)]Gal(b1-4)Glc
In short: as §1

[52] = target: Neu5Ac(b2-6)Gal(b1-4)GlcNAc
In short: as §1

B1: MpL2 (Macrolepiota procera) (protein)
chain: MSTQVSSGQTYKITNVKAGTVIRLSGEDNKSIIGYPYHSGKNQQWTFNWTGKAWTLRSASSGSYLGIEGTPADGTRLVAVNDPFEWHIWRDEANENAFRIFVPFTNYNLDLSGYGDTTPGTPVQLWWTWEGLHQTWTIDRP
[1]
  glycan array binding signal (z-score): -0.233
[2]
  glycan array binding signal (z-score): 0.051
[3]
  glycan array binding signal (z-score): -0.202
[4]
  glycan array binding signal (z-score): 0.129
[5]
  glycan array binding signal (z-score): 0.092
[6]
  glycan array binding signal (z-score): -0.533
[7]
  glycan array binding signal (z-score): -0.092
[8]
  glycan array binding signal (z-score): -0.256
[9]
  glycan array binding signal (z-score): 0.212
[10]
  glycan array binding signal (z-score): -0.294
[11]
  glycan array binding signal (z-score): 0.078
[12]
  glycan array binding signal (z-score): -0.315
[13]
  glycan array binding signal (z-score): 10.4
[14]
  glycan array binding signal (z-score): 10.8
[15]
  glycan array binding signal (z-score): 4.13
[16]
  glycan array binding signal (z-score): -0.978
[17]
  glycan array binding signal (z-score): -0.42
[18]
  glycan array binding signal (z-score): -0.633
[19]
  glycan array binding signal (z-score): 2.6
[20]
  glycan array binding signal (z-score): 2.5
[21]
  glycan array binding signal (z-score): 2.57
[22]
  glycan array binding signal (z-score): 2.85
[23]
  glycan array binding signal (z-score): 2.76
[24]
  glycan array binding signal (z-score): 1.3
[25]
  glycan array binding signal (z-score): -1.1
[26]
  glycan array binding signal (z-score): -0.293
[27]
  glycan array binding signal (z-score): -0.021
[28]
  glycan array binding signal (z-score): 9.35
[29]
  glycan array binding signal (z-score): -0.264
[30]
  glycan array binding signal (z-score): 0.069
[31]
  glycan array binding signal (z-score): -0.201
[32]
  glycan array binding signal (z-score): 1.11
[33]
  glycan array binding signal (z-score): 0.58
[34]
  glycan array binding signal (z-score): -0.264
[35]
  glycan array binding signal (z-score): -0.361
[36]
  glycan array binding signal (z-score): -0.082
[37]
  glycan array binding signal (z-score): -0.168
[38]
  glycan array binding signal (z-score): 0.519
[39]
  glycan array binding signal (z-score): 0.292
[40]
  glycan array binding signal (z-score): -0.346
[41]
  glycan array binding signal (z-score): -0.638
[42]
  glycan array binding signal (z-score): -0.58
[43]
  glycan array binding signal (z-score): -0.574
[44]
  glycan array binding signal (z-score): -0.185
[45]
  glycan array binding signal (z-score): 0.558
[46]
  glycan array binding signal (z-score): 2.64
[47]
  glycan array binding signal (z-score): 2.97
[48]
  glycan array binding signal (z-score): -0.516
[49]
  glycan array binding signal (z-score): -0.069
[50]
  glycan array binding signal (z-score): -0.42
[51]
  glycan array binding signal (z-score): 0.163
[52]
  glycan array binding signal (z-score): 0.011

Source: the supplement of paper PMC8728848
